Values joined by “and” are separate entries in the source; they are usually repeats but may differ in a detail not shown here. Identical values can stand only once. Among all 16,000 compounds or so, about 5,800 (36%) were called active. Another 23% or so got no clear call; they are omitted. Calls come from the whole dose curve; as a rule, active = well fitted curve in the direction sought with a large enough effect; inconclusive = small, poorly fitted or top-dose-only effect, or effect the other way; inactive = no such curve, though single readings can be large or run the other way. The list shows a part of the results.
target: Cytochrome P450 2C19 (Homo sapiens) (UniProt P33261); assay: Cytochrome panel assay with activity outcomes; details: recombinant CYP, pro-luciferin dealkylation, luminescence, p450-cyp2c19; series mostly up to 57.1 µM
% is set by controls: 0 for no effect and ±100 for the full control effect.

Chain of Cytochrome P450 2C19 (Homo sapiens) (P33261 whole entry, looked up): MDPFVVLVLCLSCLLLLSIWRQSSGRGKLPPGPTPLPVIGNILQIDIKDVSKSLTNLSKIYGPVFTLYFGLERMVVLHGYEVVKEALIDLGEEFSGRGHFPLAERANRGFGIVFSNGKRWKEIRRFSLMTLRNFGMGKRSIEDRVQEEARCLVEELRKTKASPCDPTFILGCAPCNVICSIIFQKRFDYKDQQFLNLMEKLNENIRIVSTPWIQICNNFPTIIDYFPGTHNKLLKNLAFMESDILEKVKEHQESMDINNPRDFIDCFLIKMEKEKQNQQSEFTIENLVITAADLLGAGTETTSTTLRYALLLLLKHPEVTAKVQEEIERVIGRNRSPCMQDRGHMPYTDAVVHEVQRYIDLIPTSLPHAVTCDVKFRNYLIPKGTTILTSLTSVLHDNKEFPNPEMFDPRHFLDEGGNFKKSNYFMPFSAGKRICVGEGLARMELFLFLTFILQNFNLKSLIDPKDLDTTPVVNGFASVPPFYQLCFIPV

activity, negative = inhibition, inactive:
c1ccc2sc(SCCSc3nc4ccccc4s3)nc2c1 6.86% [at 11.4 µM]
CO[C@@H](NC(N)=O)C(=O)O 20.6% [at 11.4 µM]
O=S(=O)(O)[C@@H](CO)c1ccccc1 (tested in a mixture with another compound) -9.78% [at 11.4 µM]
CO[C@H]1COC(=O)C/C=C\[C@@H](C)COC(=O)[C@@H](CCSC)NC(=O)C/C=C\[C@@H]1C -53.8% [at 11.4 µM] and -16.1% [at 11.4 µM]
O=C(O)/C(=C\c1ccccc1)Cc1ccccc1 -14.2% [at 11.4 µM]

AC50, inactive:
COc1ccccc1N1CCN(CCCCN2C(=O)c3ccccc3C2=O)CC1
Cc1cc(=O)[nH]c(-n2[nH]c(C)cc2=O)n1
CCOc1cc2[nH]c(=O)n(CCCC(=O)NCc3ccc(OC)cc3)c(=O)c2cc1OCC
Cc1ccc(C(=O)N/N=C/c2cc(C)n(-c3ccc(Br)cc3)c2C)cc1[N+](=O)[O-]
O=C1c2ccccc2C(=O)C1c1ccccc1
O=C(c1cnccn1)N1CCC2(CC1)CCN(c1ccccc1)CC2
CC1(C)OC(C(N)=O)C(C(N)=O)O1 (stereo not given)
CC(=O)Nc1ccc(NC(=O)C2CCN(S(=O)(=O)c3cccc4nonc34)CC2)cc1
O=C(O)c1ccccc1-c1ccccc1C(=O)Nc1ccccc1
Cc1ccc(C)c(NC(=O)Cn2nnc(C(=O)NCc3cccs3)c2N)c1
CN(C)c1ncc2nc(-c3ccc(F)cc3)c(=O)n(CCC#N)c2n1
Cc1ccc(NC(=O)C2C3CCCC2C3c2ccccc2)cc1C (stereo not given)
Cc1noc(C)c1-c1cncnc1NCc1ccccc1
COc1cc(C(=O)NC(=S)Nc2ccc3oc(=O)ccc3c2)cc(OC)c1OC
NCCCCCC(=O)O
N#Cc1cccc(-c2nc3cnc(N4CCOCC4)nc3n(C3CC3)c2=O)c1
Cc1ccc(SCC(=O)NNC(=O)C2CCCCC2)cc1
CN(C)[C@@H]1C(=O)C(C(N)=O)=C(O)[C@]2(O)C(=O)C3=C(O)c4c(O)ccc(Cl)c4[C@H](O)[C@H]3C[C@@H]12
Cn1cc(-c2nc3cnc(Oc4ccccc4)nc3n(CCC#N)c2=O)c2ccccc21
COc1ccc([C@H]2Sc3ccccc3N(CCN(C)C)C(=O)[C@H]2OC(C)=O)cc1
O=C(O)c1nn(-c2ccccc2)nc1-c1nn(-c2ccccc2)nc1C(=O)O
N#Cc1c(-c2ccccc2)nc(-c2ccccc2)[nH]c1=O
CCc1nnc(NC(=O)CCC(=O)NCc2ccccc2OC)s1
OCCNc1nc2ccccc2[nH]1
CCOCCCN1C(=O)CN(C2CCCCC2)C(=O)C1c1ccc(OCC)c(OC)c1 (stereo not given)
c1ccc2oc(C3=NCCN3)cc2c1
Cc1noc(C)c1C(=O)N1CCC2(CCN(C(=O)NC(C)C)CC2)CC1

AC50, active:
COc1ccc(C2=CSC(/N=C/c3ccc(F)cc3)=NN2)cc1 17.8 µM
COc1ccccc1C1(CC(=O)Nc2nccs2)CCOC(C(C)C)C1 (stereo not given) 1.58 µM
CCCC[C@@H]1C[C@H]1C(NC(=O)c1ccco1)c1ccccc1 (stereo not given in full) 1.26 µM
C=CCNC(=O)/C(=C\C=C\c1ccccc1)NC(=O)c1ccc(OCCCC)cc1 14.1 µM
N#C/C(=C\c1ccc(Cl)cc1)c1nc2ncccc2[nH]1 25.1 µM
CCCSc1nc(SCC(=O)NCc2ccccc2)c2c3c(sc2n1)COC(C)(CC)C3 (stereo not given) 11.2 µM
COc1cccc(-c2cc(NCc3ccc(OC)cc3OC)ncn2)c1 5.01 µM
N#CCCn1cc(/C=N/O)c(-c2ccc(Cl)cc2)n1 7.94 µM
O=C(NCCOC(=O)c1ccc(C(=O)OCCNC(=O)c2cccnc2)s1)c1cccnc1 7.94 µM
O=C(Nc1ccccc1)N1CCC2(CC1)CCN(S(=O)(=O)c1ccccc1)CC2 15.8 µM
Cc1noc(C)c1-c1nccc(NC2CC2)n1 10 µM
COc1ccccc1CNc1ncncc1-c1cccc(C#N)c1 3.16 µM
O=C(c1cnc(-c2ccccc2)s1)c1ccc(Cl)cc1Cl 2.24 µM
Cc1ccc(NC(=O)c2nnn(-c3cc(C)cc(C)c3)c2N)cc1 3.98 µM
CC(C)Cn1c(SCC(=O)c2c(N)n(C)c(=O)n(C)c2=O)nc2ccccc21 7.94 µM
CSc1cc(C)nc(NC(C)=O)n1 7.94 µM
O=C(CSc1nnc2sc3ccccc3n12)NCc1ccco1 10 µM
CSc1nc2ccccc2cc1/C=C(\C#N)c1ccc(Cl)cc1Cl 22.4 µM
CC(C)OC(=O)CN1CCN(C2c3ccccc3-c3ccccc32)CC1 7.08 µM
O=C(CSCc1c(Cl)cccc1Cl)NCc1cccnc1 3.55 µM
COC(=O)N1CCC2(CC1)CN(c1ccccc1)C2 6.31 µM
Cc1ccc(NC(=O)NNC(=O)Cn2nc(-c3ccccc3)c(-c3ccccc3)c(C#N)c2=O)cc1 17.8 µM
Cc1ccc(/C=C2\Sc3ccccc3C2=O)s1 1.26 µM
Cc1ccc(C(CC(N)=O)c2ccco2)cc1 (stereo not given) 14.1 µM
Cc1ccc(SCCNC(=O)c2ccccc2)cc1 6.31 µM
Cc1ccc(N=C/C(C(=O)C(F)(F)F)=C(\O)c2cccs2)cc1 3.16 µM
Cc1cccc(CNc2ccnc(-c3cccc(C#N)c3)n2)c1 2.51 µM
CCCC1C(=O)N(c2ccccc2)C1c1ccccc1 (stereo not given) 4.47 µM

Reference: PubChem BioAssay AID1851 (National Center for Advancing Translational Sciences (NCATS), 2009)
